Test results taken from PubChem BioAssay (Tox21).
Where “and” joins values, the source holds several entries; their conditions need not be identical. Equal values may be shown once. Results filed as inconclusive are left out. Some structures have more than one record in an assay (separate samples or runs), and their calls can disagree. Calls of active or inactive are those of the source. Unless noted, calls come from the whole dose curve; as a rule, active = well fitted curve in the direction sought with a large enough effect in the repeat runs; inconclusive = weak or mixed curves; inactive = no such curve, though single readings can be large; an effect the other way counts as inactive or inconclusive.

Assays:
[1] = qHTS assay to identify small molecule antagonists of the vitamin D receptor (VDR) signaling pathway - cell viability counter screen (AID 743225); note: nearly all actives have a fitted effect of over 50% in size; note: potency is the fitted concentration of half-maximal effect
Outline: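 In this counter screen, VDR-bla HEK 293T cells receive test compound plus 3 nM final calcitriol for 16 h at 37C. Room-temperature steps of 2 h with the beta-lactamase substrate, then 30 min with CellTiter-Glo, precede the luminescence read.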

[2] = qHTS assay to identify small molecule agonists of the endoplasmic reticulum stress response signaling pathway (AID 1159516; active = well fitted activation curve with a large enough effect in the signal ratio in the repeat runs, not every such curve was filed as active; the % refers to the signal ratio; note: potency is the fitted concentration of half-maximal effect)
Outline: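 Using a HeLa line with an ESRE-driven beta-lactamase gene, agonist activity was measured by FRET substrate fluorescence (460 and 530 nm emission) after cells were treated with compounds for 5 hr at 37 C and 5% CO2.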

[3] = qHTS assay to identify small molecule agonists of the endoplasmic reticulum stress response signaling pathway - cell viability counter screen (AID 1159517; calls by dose curve; note: nearly all actives have a fitted effect of over 50% in size; note: potency is the fitted concentration of half-maximal effect)
Outline: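 ESRE-bla HeLa cells (1,500/well) were plated overnight at 37 C and exposed to compounds for 5 hr. After the 2 hr beta-lactamase substrate read, CellTiter-Glo went into the same wells, and luminescence was read after 30 min at room temperature.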

[4] = qHTS assay to identify small molecule antagonists of the retinoid-related orphan receptor gamma (ROR-gamma) signaling pathway - cell viability counter screen (AID 1159520); note: nearly all actives have a fitted effect of over 50% in size; note: potency is the fitted concentration of half-maximal effect
Outline: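 Cytotoxicity was read from cellular ATP (CellTiter-Glo luminescence) after 16 hr at 37 C with 1 uM doxycycline induction. The inducer was added 2 hr after compound transfer to Tet-on ROR gamma CHO cells.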

[5] = qHTS assay to identify small molecule agonists of the AP-1 signaling pathway - cell viability counter screen (AID 1159525; calls by dose curve; note: nearly all actives have a fitted effect of over 55% in size; note: potency is the fitted concentration of half-maximal effect)
Outline: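 Intracellular ATP by Cell Titer Glo luminescence (30 min, RT) in the same ME-180 AP-1-bla wells after the 5 h compound exposure at 37 °C. Normalised to tetra n-octyl ammonium bromide and DMSO controls.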

[6] = qHTS assay to identify small molecule agonists of the AP-1 signaling pathway (AID 1159526; calls by dose curve)
[7] = molecular target: Retinoic acid receptor RXR-alpha (Homo sapiens) (UniProt P19793); experiment: qHTS assay to identify small molecule agonists of the RXR signaling pathway (AID 1159527; calls by dose curve; note: nearly all actives have a fitted effect of over 35% in size)
Chain of Retinoic acid receptor RXR-alpha (Homo sapiens) (P19793 whole entry, looked up): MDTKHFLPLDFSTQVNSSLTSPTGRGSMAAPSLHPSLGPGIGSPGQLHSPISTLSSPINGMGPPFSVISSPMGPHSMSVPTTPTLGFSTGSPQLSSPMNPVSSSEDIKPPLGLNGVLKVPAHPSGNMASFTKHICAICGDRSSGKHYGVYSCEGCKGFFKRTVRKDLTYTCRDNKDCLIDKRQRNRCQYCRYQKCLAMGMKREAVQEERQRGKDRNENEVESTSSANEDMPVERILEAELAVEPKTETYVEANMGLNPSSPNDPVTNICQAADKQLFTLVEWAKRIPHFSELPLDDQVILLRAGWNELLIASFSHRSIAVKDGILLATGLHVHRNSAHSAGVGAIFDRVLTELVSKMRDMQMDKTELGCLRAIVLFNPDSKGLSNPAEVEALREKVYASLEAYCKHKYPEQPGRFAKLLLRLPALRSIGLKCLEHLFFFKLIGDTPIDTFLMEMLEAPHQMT
Outline: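 Fluorescence ratio readout (460 vs 530 nm) from GeneBLAzer RXR-alpha HEK 293T cells after 16 hr compound treatment; cells seeded 5 hr beforehand in low-serum, charcoal-stripped medium.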

[8] = qHTS assay to identify small molecule agonists of the RXR signaling pathway - cell viability counter screen (AID 1159529); note: nearly all actives have a fitted effect of over 50% in size; note: potency is the fitted concentration of half-maximal effect
Outline: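 Viability read-out for the RXR-alpha agonist qHTS: luminescent CellTiter-Glo signal after 30 min at RT. HEK 293T bla reporter cells, 2% charcoal-stripped FBS, 16 hr compound incubation; tetraoctyl ammonium bromide as cytotoxic control.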

[9] = molecular target: Nuclear receptor ROR-gamma (Homo sapiens) (UniProt P51449); experiment: qHTS assay to identify small molecule antagonists of the retinoid-related orphan receptor gamma (ROR-gamma) signaling pathway (AID 1159521; note: nearly all actives have a fitted effect of over 50% in size; note: potency is the fitted concentration of half-maximal effect)
Outline: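 Screening format: cell-based luciferase reporter in CHO cells with doxycycline-inducible RORγ. Compound pre-exposure lasts 2 h, doxycycline is 1 uM final, induction runs 16 h at 37 C, and ONE-Glo luminescence is read.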

[10] = qHTS assay to identify small molecule agonists of the vitamin D receptor (VDR) signaling pathway - cell viability counter screen (AID 743224); note: nearly all actives have a fitted effect of over 50% in size; note: potency is the fitted concentration of half-maximal effect
Outline: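 Compounds were pin-transferred onto VDR-bla cells plated 4 h earlier; following 16 h incubation at 37C, cell viability was quantified by CellTiter-Glo luminescence after 30 min at room temperature.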

Measured: Potency

CCNc1nc(NC(C)CC)nc(OC)n1 (stereo not given)
not listed: [9] | [10]
inactive: all other assays above

CNC(=O)c1cc(Oc2ccc(NC(=O)Nc3ccc(Cl)c(C(F)(F)F)c3)cc2)ccn1
active: [1] 12 µM | [9] 13.3 µM
inactive: [2] | [3] | [5]

O=C1NC2CCCCN2C12CCN(CCCN1c3ccccc3CCc3ccc(Cl)cc31)CC2 (stereo not given)
inactive: [10] | [2] | [3]
active: [1] 23.9 µM | [9] 23.7 µM | [8] 21.3 µM

CC(C)(C)C1=CC(=O)C=C(C(C)(C)C)C1=O
not listed: [7] | [9]
inactive: all other assays above

C=C[C@](C)(O)CC[C@@H]1[C@@]2(C)CCCC(C)(C)[C@@H]2CC[C@@]1(C)O
active: [10] 43.6 µM | [1] 43.6 µM | [5] 24.5 µM | [8] 43.6 µM
inactive: [2] | [3]

O=C(O)CC(=O)O
not listed: [5] | [9]
inactive: all other assays above

Cc1cccc(C)c1NC(=O)CN1CCN(CCCC(c2ccc(F)cc2)c2ccc(F)cc2)CC1
inactive: [2] | [3]
active: [10] 29.8 µM | [9] 21.1 µM | [8] 21.3 µM

NC(=O)c1ccccc1N
not listed: [4] | [5] | [10]
inactive: all other assays above

CCN(CC)CCOC(=O)C1(C2CCCCC2)CCCCC1
inactive: [1] | [2] | [3]
active: [8] 12 µM

Cc1ccc2ccc3cccc4ccc1c2c34
inactive: [10] | [2] | [3] | [4] | [5] | [6]

CCCCCCCCCCCCCCCC
not listed: [7] | [9] | [10]
inactive: all other assays above

CCN(CC)CCNc1ccc(CO)c2sc3ccccc3c(=O)c12
inactive: [2] | [3] | [4] | [5] | [6]
active: [8] 6.01 µM

Cn1cnc2ncnc(N)c21
not listed: [3]
inactive: all other assays above

Cc1cn[nH]c1
inactive: [2] | [3] | [4] | [5] | [6] | [8]

Cc1c(C(=O)O)cccc1[N+](=O)[O-]
inactive: [1] | [2] | [3] | [4] | [5]

CCOC(=O)N1CCC(=C2c3ccc(Cl)cc3CCc3cccnc32)CC1
54.9 µM (active) and inactive: [10] | [8]
38.9 µM (active) and inactive: [1]
active: [9] 6.86 µM and 21.1 µM
inactive: [2] | [3] | [5]

Cc1nc(Nc2ncc(C(=O)Nc3c(C)cccc3Cl)s2)cc(N2CCN(CCO)CC2)n1
inactive: [1] | [2] | [3] | [5] | [8]

CNCC[C@H](Oc1cccc2ccccc12)c1cccs1
active: [10] 11.9 µM | [1] 8.49 µM | [8] 23.9 µM
inactive: [2] | [3] | [4] | [5]

CN(C)CCOC(c1ccccc1)c1ccccc1 (tested in a mixture with another compound)
inactive: [2] | [4] | [5]

COC(=O)C1=C(C)NC(C)=C(C(=O)OCCCN2CCC(c3ccccc3)(c3ccccc3)CC2)C1c1cccc([N+](=O)[O-])c1 (stereo not given)
inactive: [2] | [5]
active: [10] 26.6 µM | [1] 23.9 µM | [9] 23.7 µM

O=Cc1ccc(F)cc1
not listed: [3] | [7] | [10]
inactive: all other assays above

O[C@@H](c1cc(C(F)(F)F)nc2c(C(F)(F)F)cccc12)[C@H]1CCCCN1
inactive: [2] | [5]
active: [10] 21.1 µM | [1] 19 µM | [8] 15.1 µM

C=C(C)C(=O)OCCC[Si](Cl)(Cl)Cl
not listed: [1] | [2]
inactive: all other assays above

CC(O)C#CC(C)O (stereo not given)
inactive: [2]
active: [4] 27 µM | [9] 19.1 µM | [8] 43.2 µM

C=CC(=O)OCCOCC(CC)(COCCOC(=O)C=C)COCCOC(=O)C=C
inactive: [2]
active: [10] 64.3 µM | [1] 64.3 µM | [4] 11.3 µM

C[C@@H]1CC[C@H]2C(C)(C)[C@H]3C[C@@]12CC[C@@]3(C)O
inactive: [2] | [9] | [5]

CC(COC(=O)c1ccccc1)OC(=O)c1ccccc1 (stereo not given)
not listed: [2]
inactive: all other assays above

SCCCCCCCCS
active: [3] 34.7 µM
not listed: [1] | [2]
inactive: all other assays above

CCc1ccc(O)c(C(C)(C)C)c1
active: [1] 38.9 µM
inactive: [2] | [4] | [9] | [7]

C[C@]12CC[C@H]3C(=CCc4cc(O)ccc43)[C@@H]1CCC2=O
inactive: [10] | [2] | [4] | [9] | [6]
active: [8] 21.9 µM

O=C1c2c(O)ccc(O)c2C(=O)c2c(NCCNCCO)ccc(NCCNCCO)c21
active: [4] 23.7 µM
inactive: [3] | [9]

CCCCCCCC/C=C\CCCCCCCC(=O)OCCOC(=O)CCCCCCC/C=C\CCCCCCCC
not listed: [2]
inactive: all other assays above

CCN(CC)CCOc1ccc(C(O)(Cc2ccc(Cl)cc2)c2ccc(C)cc2)cc1 (stereo not given)
active: [9] 29.8 µM | [8] 21.3 µM
inactive: [2]

CN1CCN(C2Cc3ccccc3Sc3ccc(Cl)cc32)CC1 (stereo not given)
active: [9] 26.6 µM | [8] 23.9 µM
inactive: [2]

O=C(Nc1ccc(Cl)c(Cl)c1)c1cc(Cl)cc(Cl)c1O
active: [1] 2.75 µM | [2] 19.5 µM | [4] 9.69 µM | [9] 2.17 µM | [8] 19.5 µM

O=C(Oc1ccccc1)c1cccc(C(=O)Oc2ccccc2)c1
inactive: [10] | [2] | [4] | [9] | [5]

COCC(=O)O[C@]1(CCN(C)CCCc2nc3ccccc3[nH]2)CCc2cc(F)ccc2[C@@H]1C(C)C
active: [10] 26.6 µM | [1] 21.3 µM | [4] 29.8 µM | [9] 26.6 µM | [8] 15.1 µM
inactive: [2] | [5]

CCCCCCOc1ccc(O)cc1
inactive: [1] | [2] | [4] | [9]

CC(C)c1ccc(O)c(C(C)C)c1
inactive: [2] | [9]
active: [8] 38.9 µM

Oc1ccc(-c2ccc(O)cc2)cc1
inactive: [2] | [4] | [9] | [5] | [6] | [8]

CCCCCCC(C)Nc1ccc(Nc2ccccc2)cc1 (stereo not given)
inactive: [2]
active: [10] 38.9 µM | [5] 49 µM

C=CC(=O)OCC(O)COc1ccccc1 (stereo not given)
active: [9] 61.1 µM
inactive: [2] | [8]

CC(C)OC(=O)c1cc(C(=O)OC(C)C)cc([N+](=O)[O-])c1
inactive: [2] | [4] | [5]

Nc1ncnc2c1ncn2[C@@H]1O[C@H](COP(=O)(O)O)[C@@H](O)[C@H]1O
active: [10] 10.6 µM | [1] 10.7 µM
inactive: [2] | [4] | [9] | [5] | [7]

COC(=O)[C@]1(C)CCC[C@@]2(C)[C@H]1CC=C1C=C(C(C)C)CC[C@@H]12
active: [3] 49 µM
not listed: [1] | [2]
inactive: all other assays above

S=P(N1CC1)(N1CC1)N1CC1
active: [10] 41 µM
inactive: [2] | [4]

CC(C)(c1cc(Br)c(OCCO)c(Br)c1)c1cc(Br)c(OCCO)c(Br)c1
inactive: [2]
active: [10] 38 µM | [4] 47.5 µM | [8] 42.7 µM

COC(=O)CC#N
not listed: [3] | [9]
inactive: all other assays above

CCOC(=O)COc1ccc(C)cc1
not listed: [3] | [7]
inactive: all other assays above

c1ccc(Nc2cccc3ccccc23)cc1
inactive: [2] | [9] | [7]
active: [5] 31.3 µM and 49 µM | [8] 24.9 µM

Cc1cccc(Br)c1
active: [8] 55.3 µM
inactive: [2] | [4]

CC(=O)OC(OC(C)=O)c1ccc([N+](=O)[O-])o1
active: [1] 49.8 µM | [9] 31.2 µM | [8] 49.8 µM
inactive: [2]

O=C1OC(=O)c2cccc3cccc1c23
not listed: [3] | [6]
inactive: all other assays above

CCOC(=O)C1=C(C)NC(C)=C(C(=O)OCC)C1c1ccccc1/C=C/C(=O)OC(C)(C)C
active: [2] 19 µM | [4] 29.8 µM | [5] 26.8 µM
inactive: [10] | [7]

N#CSCSc1nc2ccccc2s1
active: [10] 12.3 µM | [1] 15.5 µM | [3] 12.3 µM | [4] 4.33 µM | [9] 13.7 µM | [5] 43.6 µM

CSc1ccc2c(c1)N(CCC1CCCCN1C)c1ccccc1S2 (stereo not given)
43.5 µM (active) and inactive: [5]
27.2 µM (active) and inactive: [9]
active: [1] 24.4 µM and 23.9 µM | [3] 43.5 µM | [8] 19.4 µM and 26.8 µM
48.4 µM (active) and inactive: [4]

CCCCCCCCCCCCCCNCCO
active: [3] 23.9 µM | [4] 26.6 µM
inactive: [1] | [9] | [5] | [6]

CCN=c1cc2oc3cc(NCC)c(C)cc3c(-c3ccccc3C(=O)OCC)c-2cc1C
active: [10] 27.4 µM and 24.5 µM | [3] 24.5 µM and 38.9 µM | [4] 27.2 µM and 24.3 µM | [9] 3.84 µM and 6.86 µM | [8] 38.8 µM and 49 µM

O=C1C=CC(=O)N1c1ccccc1
inactive: [7]
active: [10] 11 µM | [1] 15.5 µM | [3] 34.7 µM | [4] 15.4 µM | [9] 7.7 µM | [5] 24.5 µM | [8] 15.5 µM

NCCCCCCNCCCCCCN
inactive: [3] | [4] | [9] | [5] | [6] | [8]

CC1CCCNC1 (stereo not given)
inactive: [1] | [3] | [4] | [9] | [5]

CC=O
active: [10] 22.9 µM | [1] 57.5 µM | [3] 16.2 µM | [4] 63.9 µM | [9] 2.02 µM | [8] 14.4 µM
